Measurements: PubChem BioAssay AID435019 (Southern Research Specialized Biocontainment Screening …, 2010)
Out of some 2,300 compounds screened, about 1,200 (52%) were called active. How the calls were made is not given here. The set was probably picked from earlier hits. The list shows a part of the results. Where a call stands in place of a potency, no number is given. Potency and affinity values are given separately.

assay: mammalian cell cytotoxicity, dose response, cytotoxicity control for M. tuberculosis inhibitor project (AID 435019); conditions: cytotoxicity counter-screen; series mostly up to 40 µM;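 further: lower values mean fewer viable cells so more cytotoxicity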

| SMILES | outcome |
| --- | --- |
| COc1ccc(/C=N/Nc2nncn2N)cc1Br | inactive |
| CCOC(=O)CSc1snnc1-c1ccccc1 | inactive |
| CCc1ccc(CCOc2ccc(CC3SC(=O)NC3=O)cc2)nc1 (configuration not stated) | inactive |
| Cc1cc(C)n(C(=O)c2ccc([N+](=O)[O-])cc2[N+](=O)[O-])n1 | inactive |
| Cc1ccc(NC(=O)c2ccc(CSc3nnc(C)s3)cc2)c(C)c1 | inactive |
| COC(=O)c1cc(NC(=O)c2c(F)c(F)c(F)c(F)c2F)cc(C(=O)OC)c1 | inactive |
| C=CC[n+]1ccn(-c2nc3ccccc3nc2[N-]S(=O)(=O)c2cccs2)c1 | inactive |
| C/C(CC(=O)Nc1ccc2c(c1)OCCO2)=N\NC(=O)c1ccccc1F | inactive |
| CCOC(=O)C1CCN(c2nc3cc(OC)ccc3cc2C#N)CC1 | inactive |
| N#CC(C(=O)NCc1ccco1)c1nc2ccccc2nc1N1CCOCC1 (configuration not stated) | inactive |
| O=C(/C=C\c1cccs1)N1CCN(Cc2ccc3c(c2)OCO3)CC1 | inactive |
| COC(=O)C1CC(=O)N(c2ccc(OCc3ccccc3Cl)cc2)C1 (configuration not stated) | inactive |
| CCCn1nnc(NC(=O)COc2ccc(CC)cc2)n1 | inactive |
| CCOC(=O)c1cc(-c2ccccc2)nc2c1c(C)nn2-c1ccccn1 | inactive |
| CCOC(=O)c1cnc2ccc(OCC)cc2c1N1CCN(c2ccccc2)CC1 | inactive |
| COc1ccc(OCc2nnc3n2N=C(c2ccccc2)C(CC(=O)O)S3)cc1 (configuration not stated) | inactive |

| SMILES | outcome |
| --- | --- |
| CCOc1ccc(C2=Nc3ccc(Br)cc3C(c3ccc(N4CCOCC4)cc3)=NN2)cc1 | inactive |
| Cc1ccsc1/C=C1\SC(N2CCOCC2)=NC1=O | inactive |
| Cc1nc(S/C(=C/c2ccc(-c3ccc(Cl)cc3)o2)C(=O)O)n[nH]1 | inactive |
| CSCCC(=O)N1CCCC(CNC(=O)c2ccc(-c3ccccc3)cc2)C1 (configuration not stated) | inactive |
| Cc1cc(C)c(C(N)=O)c(SCC(=O)c2ccc(Cl)cc2)n1 | inactive |
| CCC(=O)c1ccc(OCC(=O)OCC(=O)c2cc(C)n(C3CC3)c2C)cc1 | inactive |
| COc1ccc2c(c1)CC/C(=C\C=C\c1ccccc1OC)C2=O | inactive |
| COc1ccc(N=Cc2c[nH][nH]c2=O)cc1 | inactive |
| O=S(=O)(Nc1ccn(-c2ccccc2)n1)c1ccc(Br)cc1 | inactive |
| CCC(C)OC(=O)C(C)Oc1ccc(-c2ccccc2)cc1 (configuration not stated) | inactive |
| O=c1ccn(-c2ccccc2)[nH]1 | inactive |
| Cc1ccc(NC(=O)CNCc2cccs2)cc1Br | inactive |
| O=C(c1cccc([N+](=O)[O-])c1)N1CCN(c2ccc(N3CCOCC3)nn2)CC1 | inactive |
| CCOP(=O)(OCC)/C(=C/N1CCCCC1)NC(=O)c1ccccc1 | inactive |
| Cc1nnc(SCc2ccccc2Cl)n(N)c1=O | inactive |
| Cc1ccccc1CSc1nsc(N)n1 | inactive |
